A selection: hits, their analogues and other compounds. The true share with any hit is near 18%.
PLK1 PBD block – qHTS for Inhibitors of PLK1-PDB (polo-like kinase 1 - polo-box domain): Primary Screen; Potency, µM, for inactives: max response, negative = inhibition, actives largely listed as inhibitors; AID 720504, 2013; 360,000 compounds, 2.8% hits; Serine/threonine-protein kinase PLK1 (Homo sapiens), P53350; Plk1 PBD binding of FITC phosphopeptide, fluorescence polarization; also: series mostly up to about 57 µM; nearly all actives have a fitted effect of over 65% in size
KAT2A inh – qHTS Assay for Inhibitors of GCN5L2; Histone acetyltransferase KAT2A (Homo sapiens), Q92830; GCN5L2 HAT assay, ThioGlo1 CoA-SH fluorescence; Potency, µM (titrated, usually from 58.9 µM), for the others: at the highest dose activity change, negative = inhibition, usual class: inhibitors; 390,000 compounds, 0.21% hits
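Preincubate 20nM GCN5L2 with compound 15 min, RT → add 50uM ThioGlo1 + 75uM H3(1-25) + 70uM acetyl-CoA → read fluorescence 0 and 20 min. Primary qHTS; fluorescent artifacts likely.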
VDR inh – Inhibitors of the vitamin D receptor (VDR): qHTS. Vitamin D3 receptor (Homo sapiens), P11473. VDR-SRC2-3 peptide fluorescence polarization, 2 h. Potency, µM, without a hit: max response, negative = inhibition, hits mostly inhibitors. 400,000 compounds, 0.93% hits
Target sequence (P11473 whole entry, looked up): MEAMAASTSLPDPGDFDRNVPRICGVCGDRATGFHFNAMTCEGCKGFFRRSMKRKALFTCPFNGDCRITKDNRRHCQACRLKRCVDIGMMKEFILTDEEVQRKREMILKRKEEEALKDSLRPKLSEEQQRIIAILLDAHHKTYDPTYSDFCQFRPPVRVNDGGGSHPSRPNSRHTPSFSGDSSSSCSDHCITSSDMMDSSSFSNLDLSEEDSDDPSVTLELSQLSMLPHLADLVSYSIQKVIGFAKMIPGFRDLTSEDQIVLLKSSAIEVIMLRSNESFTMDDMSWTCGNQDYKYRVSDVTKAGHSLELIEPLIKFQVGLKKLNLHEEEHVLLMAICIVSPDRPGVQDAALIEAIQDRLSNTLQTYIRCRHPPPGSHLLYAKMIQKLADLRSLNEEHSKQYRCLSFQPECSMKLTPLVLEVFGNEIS
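Compounds are added to VDR with labelled SRC2-3 coactivator peptide and held 2 h at room temperature. Inhibition of the VDR–peptide interaction is then read as a change in fluorescence polarization.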
TDP1 block – qHTS Assay for Inhibitors of Tyrosyl-DNA Phosphodiesterase (TDP1); 350,000 compounds, 0.28% hits; Potency, µM (series often up to 130 µM), for inactives: top-dose activity change, negative = inhibition, actives largely listed as inhibitors; recombinant TDP1, AlphaScreen DNA substrate cleavage; Tyrosyl-DNA phosphodiesterase 1 (Homo sapiens), Q9NUW8; also: nearly all actives have a fitted effect of over 40% in size
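Recombinant human Tdp1 (E. coli-expressed, 1 nM final) preincubated with compounds 15 min at room temperature, then 5'-biotin/3'-phosphotyrosine-FITC DNA substrate (15 nM final) added for 5 min. AlphaScreen beads (10 ug/ml final) added 10 min; cleavage lowers signal.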
TDP1 cell CPT – qHTS for Inhibitors of human tyrosyl-DNA phosphodiesterase 1 (TDP1): qHTS in cells in presence of CPT; 420,000 compounds, 12% hits; Potency, µM (highest dose often 46.2 µM), inactives show at the top dose activity change, negative = growth inhibition, actives largely listed as inhibitors; chicken DT40 Tdp1-/-;hTDP1 cells + 20 nM CPT, ATP luminescence, 48 h; also: nearly all actives have a fitted effect of over 55% in size
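Chicken DT40 Tdp1-/- cells complemented with human TDP1, 400 cells/well, exposed to compounds plus 20 nM camptothecin for at least 48 h at 37 C; viability read as ATP content by CellTiter-Glo luminescence.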
TDP1 cell noCPT – qHTS for Inhibitors of human tyrosyl-DNA phosphodiesterase 1 (TDP1): qHTS in cells in absence of CPT | DT40 Tdp1-/- hTDP1 cells, no CPT, ATP luminescence, 48 h | Potency, µM (titrated, usually from 46.2 µM), inactives show top-dose activity change, negative = growth inhibition, actives largely listed as inhibitors | 420,000 compounds, 15% hits | AID 686978, 2013; also: nearly all actives have a fitted effect of over 55% in size
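Camptothecin absent (DMSO only). Human TDP1-complemented DT40 knockout cells, 400 cells/well, 37 °C for minimum 48 hr; ATP measured via CellTiter-Glo, 30 min dark incubation, luminescence.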
An asterisk follows results filed as active; ? = inconclusive; nt = not tested or not shown; ! = a repeat was not active; [ ] = another dose, or the depositor's remark. Calls follow the shape of the dose curve; as a rule, active = well fitted curve in the direction sought with a large enough effect; inconclusive = small, poorly fitted or top-dose-only effect, or another doubt; inactive = no such curve, though single readings can be large; an effect the other way counts as inactive or inconclusive. % is scaled to controls: 0 for no effect and ±100 for the full control effect; potency is read from the fitted curve at half-maximal effect.

SMILES	PLK1 PBD block	KAT2A inh	VDR inh	TDP1 block	TDP1 cell CPT	TDP1 cell noCPT
Cc1cc(C)cc(-n2c(SCC(=O)Nc3cccc(F)c3)nc3c([nH]c4ccccc43)c2=O)c1	nt	1%	8%	5%	-28%	?
COc1cc2c(=O)c(C(=O)c3ccc(C)c(C)c3)cn(Cc3ccccc3F)c2cc1OC	nt	-15%	0%	5%	18µM*	16µM*
COC(=O)c1cc(C)ccc1OCc1ccc([N+](=O)[O-])cc1	7%	-3%	9%	8%	7%	-2%
CCS(=O)(=O)N1CCN(c2ccc(C(=O)NC34CC5CC(CC(C5)C3)C4)cc2[N+](=O)[O-])CC1	-3%	-4%	-9%	-1%	12µM*	7.3µM*
COc1ccccc1-c1csc(C(O)c2cccc(Cl)c2)n1 (stereo unspecified)	-6%	nt	nt	nt	21µM*	?
O=C(CCCCCn1c(=O)[nH]c2ccccc2c1=O)N1CCN(c2ccc(Cl)cc2)CC1	nt	-10%	-5%	9%	?	?
COC(=O)c1cccc(-c2ccc(C(c3c(C)[nH][nH]c3=O)c3c(C)[nH][nH]c3=O)o2)c1	24µM*	-3%	-27%	9%	7.3µM*	23µM*
NC(=O)c1ccc[n+](Cc2ccccc2)c1	-4%	2%	-24%	5%	-5%	-2%
C/C(=N\NC(=O)CN(c1ccccc1Br)S(C)(=O)=O)c1cccs1	27µM*	-4%	4%	4%	?	?
Cc1cccc(C)c1-n1nnnc1C(c1ccnc2ccccc12)N(CCC#N)Cc1ccccc1 (stereo unspecified)	-8%	nt	nt	nt	13µM*	10µM*
Cc1cccc(C)c1-n1nnnc1C(c1cccc2ccccc12)N1CCN(C/C=C/c2ccccc2)CC1 (stereo unspecified)	5%	nt	nt	nt	4.6µM*	5.8µM*
CCCNc1nc2c(c(=O)[nH]c(=O)n2C)n1CCCc1ccccc1	-1%	-2%	-9%	1%	-11%	-1%
COc1ccccc1NC(=O)CSc1ncc2c(n1)-c1ccccc1N(Cc1ccccc1C)S2(=O)=O	nt	-10%	-7%	0%	?	?
Cc1cc(Cl)nc2nc(Cl)ccc12	nt	nt	nt	nt	?	5.6µM*
CCOc1ccc(/C=N/NC(=O)c2ccncc2)cc1OC	-16%	nt	nt	nt	1%	-8%
COC(=O)C12CC3CC(C1)CC(n1cnc(Cl)n1)(C3)C2	-3%	-1%	6%	-2%	?	-16%
Cc1cc(Br)ccc1NC(=O)CSc1c2c(nc3ccccc13)CCC2	nt	-7%	-16%	2%	15µM*	12µM*
COc1ccccc1Cn1ccn(Cc2ccc(C)cc2)c(=O)c1=O	nt	-10%	-2%	5%	?	?
CCc1ccc([C@@H]2CC=C(C(=O)O)[C@H](c3cccc(Cl)c3)N2S(=O)(=O)c2ccc(C)cc2)cc1	21µM*	?	-26%	3%	-21%	-25%
CC(C)OCCCNC(=O)C1CCN(S(=O)(=O)c2ccc3nc4c(c(C(=O)O)c3c2)CCCCC4)CC1	-8%	1%	-19%	4%	15%	11%
O=[N+]([O-])c1ccc(Nc2nc(NCCO)nc(N3CCCC3)n2)cc1	-16%	4%	-6%	-8%	?	21µM*
CCc1ccc(OCC(=O)NNC(=O)c2ccc(NC(=O)C3CC3)cc2)cc1	-8%	-20%	22%	nt	-14%	-1%
COc1ccc(S(=O)(=O)N(CC(N)=O)C2CCCCC2)cc1Cl	12µM*	2%	-16%	5%	23µM*	?
CC1=C(C#N)C(NC(=O)c2ccccc2)(C(F)(F)F)C(=O)N1 (stereo unspecified)	nt	2%	-10%	2%	-16%	-3%
COCCNC(=O)C1(C)CCCN(Cc2cc3ccccc3o2)C1 (stereo unspecified)	-9%	nt	nt	nt	?	?
SMILES	PLK1 PBD block	KAT2A inh	VDR inh	TDP1 block	TDP1 cell CPT	TDP1 cell noCPT
COc1cccc(C(=O)NCC(c2ccc(N(C)C)cc2)N2CCCC2)c1OC (stereo unspecified)	nt	-15%	0%	4%	12µM*	?
CN(Cc1cc(-c2ccccc2)on1)C(=O)c1cc(COc2c(F)cccc2F)on1	-3%	-10%	-7%	0%	10µM*	?
CCOc1ccc(NC(=O)Cn2nnc(-c3nc(-c4ccncc4)no3)c2N)cc1	nt	1%	-3%	6%	2%	-11%
CN(C)c1ccc(/C=C2\C=Cc3ccccc32)cc1	nt	nt	nt	nt	-26%	?
COc1ccc2c(c1)C(=O)[C@@H](O)[C@H](c1ccc(OC)c(Br)c1)O2	-3%	-7%	7%	6%	21µM*	?
O=C(NC(C(=O)c1ccccc1)n1c(=O)cc[nH]c1=S)c1ccccc1 (stereo unspecified)	27µM*	-5%	17%	-10%[56.1 µM]	-24%	-17%
CC(Oc1ccc(Cl)cc1Cl)C(=O)Nc1ccncc1 (stereo unspecified)	-5%	2%	-15%	1%	21µM*	9.2µM*
COc1ccc(CNC(=O)c2ccc3nc(-c4ccc(F)cc4)c(-c4ccc(F)cc4)nc3c2)cc1	nt	6%	7%	5%	-20%	-27%
COc1ccc(S(=O)(=O)N2CCCCC2)cc1NC(=O)c1ccc2ccccc2n1	2%	1%	0%	5%	15µM*	13µM*
COc1ccccc1N1CCN(C(CNC(=O)C(=O)NCc2cccnc2)c2cccnc2)CC1 (stereo unspecified)	nt	-20%	-2%	5%	?	?
COc1cccc(NC(=S)N(CCCN2CCCC2)Cc2cccn2Cc2ccc(Cl)cc2)c1	0%	1%	-11%	7%	?	18µM*
COc1ccccc1N1CCN(/N=C/C(Cl)=C/c2ccccc2)CC1	7%	-8%	-10%	9%	26µM*	16µM*
C[C@H](CO)N1C[C@H](C)[C@@H](CN(C)C(=O)C2CCOCC2)Oc2ncc(Br)cc2C1=O	5%	nt	nt	nt	12%	-2%
CC1=Nc2cccc3cccc(c23)N1	-3%	-5%	-10%	10%	?	23µM*

Bioassay records: PubChem BioAssay, National Center for Advancing Translational Sciences (NCATS)
